Rab9 promoter act: activators of Rab9 promoter | 320,000 tested, 2.8% active | AID 485297 | Huh7 Rab9 promoter-luciferase reporter, luminescence, 24 h | Potency, µM (titrated, usually from 9.22 µM), for the others: top-dose activation, negative = inhibition, actives largely listed as activators; note: % of control where 0% means no effect; nearly all actives have a fitted effect of over 60% in size
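Measured in stably transfected Huh7 cells bearing a Rab9 promoter–luciferase construct: 24 h compound treatment at 37 °C, followed by luminescence detection.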
p53 reactivation: re-activators of mutant p53; Potency, µM (series often up to 92.2 µM), without a hit: top-dose activity change, positive = activation, actives largely listed as activators; 320,000 tested, 0.063% active; H1299 p53-A138V BP100-luciferase reporter, luminescence, 24 h; AID 504706; note: % of control where 0% means no effect; nearly all actives have a fitted effect of over 45% in size
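p53-null H1299 cells stably carrying temperature-sensitive p53-A138V and a BP100-luciferase reporter were pinned with compounds (4-point, 1:5 series) and held 24 hrs at 37 deg C. Luminescence was read 10 min after detection reagent.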
NPC1 promoter act: activators of NPC1 promoter. Huh7 NPC1 promoter luciferase reporter, 24 h. Potency, µM (top dose mostly 9.22 µM), without a hit: top-dose activation, usual class: activators. 320,000 tested, 2.4% active. AID 485313; note: % of control where 0% means no effect; nearly all actives have a fitted effect of over 60% in size
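NPC1 promoter–luciferase Huh7 cells; 24 h compound; luminescence.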
FLuc modulator: inhibits or activates purified firefly luciferase, miR-21 counter-screen | 360,000 tested, 6.9% active | Potency, µM (doses to about 57.5 µM), for inactives: at the highest dose activity change, negative = inhibition, usual class: inhibitors | P08659 | purified FLuc, Km substrates, luminescence inhibition;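 note: plate controls were vehicle for no effect and reference inhibitor for full effect; nearly all actives have a fitted effect of over 55% in size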
Target sequence (P08659 whole entry, looked up): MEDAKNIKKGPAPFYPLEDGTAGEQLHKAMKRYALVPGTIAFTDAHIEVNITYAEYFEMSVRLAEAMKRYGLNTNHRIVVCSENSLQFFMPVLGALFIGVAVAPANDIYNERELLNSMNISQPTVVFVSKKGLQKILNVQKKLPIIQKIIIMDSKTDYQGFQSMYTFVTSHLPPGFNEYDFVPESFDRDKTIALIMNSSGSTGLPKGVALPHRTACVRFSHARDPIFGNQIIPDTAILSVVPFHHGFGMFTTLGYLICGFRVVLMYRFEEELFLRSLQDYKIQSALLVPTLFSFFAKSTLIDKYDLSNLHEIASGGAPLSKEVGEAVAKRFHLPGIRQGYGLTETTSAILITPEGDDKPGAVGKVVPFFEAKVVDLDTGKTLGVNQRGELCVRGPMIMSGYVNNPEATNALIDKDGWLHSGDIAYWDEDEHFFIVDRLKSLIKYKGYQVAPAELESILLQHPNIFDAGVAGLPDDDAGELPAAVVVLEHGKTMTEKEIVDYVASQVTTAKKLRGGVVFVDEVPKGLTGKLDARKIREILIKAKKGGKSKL
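Purified P. pyralis luciferase, 10 nM final, with Km-level 10 uM D-luciferin and 10 uM ATP in 50 mM Tris acetate pH 7.5, 10 mM Mg acetate, 0.01% Tween-20, 0.05% BSA; 6-point qHTS titration about 60 µM downward; luminescence read.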
ELG1 genotoxic: genotoxicity induction in ELG1-luciferase HEK293T cells. HEK293T ELG1-luciferase reporter, luminescence, 16 h. Potency, µM (highest dose often 46 µM), without a hit: at the highest dose activity change, positive = activation, usual class: activators. 330,000 tested, 1.3% active; note: % of control where 0% means no effect; nearly all actives have a fitted effect of over 60% in size
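Genotoxicity was scored as increased ELG1-luciferase reporter signal, measured by ONE-Glo luminescence (30 min, room temperature). Compound or vehicle exposure of the HEK293T reporter cells lasted 16 hr at 37°C.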
SMN2 splice up: increases expression of the SMN2 splice variant; AID 1458; Potency, µM (highest dose often 46.1 µM), for the others: at the highest dose activity change, positive = activation, hits mostly activators; HEK293 SMN2-luciferase splicing reporter, luminescence, 30-36 h; 210,000 tested, 2.8% active; note: % of control where 0% means no effect; nearly all actives have a fitted effect of over 55% in size
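HEK293 cells carry an SMN2 […]–luciferase reporter in which exon 7 inclusion puts luciferase in frame. Cells were plated 10-12 h before compound addition, then incubated 30-36 h at 37C. ONE-Glo luminescence was read; sodium butyrate at 4.5 mM final served as control.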
Numbers without * were called inactive; ? = inconclusive; . = no result shown; [ ] = dose if it differs, or a comment. Most compounds without a hit are left out; they make up all but 7.4% or so of the library. Calls come from the whole dose curve; as a rule, active = well fitted curve in the direction sought with a large enough effect; inconclusive = small, poorly fitted or top-dose-only effect, or another doubt; inactive = no such curve, though single readings can be large; an effect the other way counts as inactive or inconclusive. Potency is the fitted concentration of half-maximal effect.

SMILES | Rab9 promoter act | p53 reactivation | NPC1 promoter act | FLuc modulator | ELG1 genotoxic | SMN2 splice up
CCCOc1ccc(C(=O)Nc2ccc(C)cc2[N+](=O)[O-])cc1 | ? | 7.2% | ? | -10.0% | 3.0% | -14.6%
Cc1nn(-c2ccccc2)c(Cl)c1/C=N/NC(=O)c1ccccc1F | 2.24µM* | 12.4% | ? | 8.49µM* | ? | .
CC1=C(c2ccc(C)c(C)c2)S(=O)(=O)N=C1N1CCC(C(=O)NC(C)c2ccccc2)CC1 (centres undefined) | . | . | . | -9.0% | . | .
COc1ccc(N=N/C(=C\O)C(=O)c2ccco2)cc1 | 6.7% | 29.1% | 21.4% | 23.9µM* | -4.2% | 2.8%
Brc1ccc(-c2csc(/N=C/N3CCCC3)n2)cc1 | ? | 16.6% | 26.5% | 15.1µM* | ? | -43.1%
Cc1cc(/C=C(/C#N)c2nc3ccccc3[nH]2)c(C)n1-c1cc(C(=O)O)cc(C(=O)O)c1 | -11.7% | 5.1% | -1.2% | 16.9µM* | -1.6% | -4.6%
Cc1cc(C)cc(OCC(=O)Nc2ccc(-n3cnnn3)cc2)c1 | -6.7% | -7.4% | -5.8% | 4.3% | 8.9% | .
Cc1nn(C)c2c1c(-c1ccccc1)cc(=O)n2CC(=O)NC(C)C | . | . | . | -2.0% | . | .
COc1cc(/C=C2/C(=O)NN(c3ccc(Cl)cc3)C2=O)cc(Br)c1O | 0.0% | 29.5% | 1.1% | 26.9µM* | -4.4% | .
Cc1ccc(NC(=O)c2cccc(C(=O)OC(C)C)n2)c(Br)c1 | -2.5% | 0.9% | -3.1% | ? | -1.2% | 13.4%
CCOc1ccc(C(=O)NCCn2cc(SCC(=O)Nc3ccc4c(c3)OCCO4)c3ccccc32)cc1 | . | . | . | ? | . | -1.6%
Cc1ccc(NC(=O)c2ccc(Cl)cc2Cl)cc1O | ? | 24.4% | ? | 8.49µM* | ? | .
O=C(N/N=C/c1cccc2ccccc12)c1ccccc1Cl | 2.7% | 3.8% | -2.3% | 7.57µM* | 5.9% | .
O=C(CCc1ccccc1)NC(=S)Nc1cccc(Br)c1 | -2.0% | 17.6% | -0.9% | -2.3% | 1.0% | -1.3%
Cc1cccc(C(=O)Nc2ccccc2C(=O)OCc2cc(=O)n3nc(C4CC4)sc3n2)c1 | . | . | . | -4.6% | . | .
NC(C(=O)O)c1cc(O)cc(O)c1 (centres undefined) | . | . | . | . | . | -1.4%
CCc1ccc(C2Sc3ccccc3NC3=C2C(=O)c2ccccc23)cc1 (centres undefined) | . | . | . | 10.7µM* | . | -78.8%
Cn1cccc1/C=N/N1CCN(c2ccccc2)CC1 | 14.3% | -3.4% | -0.3% | -3.0% | 3.1% | 19.9%
CCOC(=O)c1c(-c2ccccc2)nc2c(C)cccn12 | 0.6% | 4.5% | -4.0% | ? | -8.2% | -12.4%
CCc1nnc(NC(=O)CSc2nc(C)cc(C)c2C#N)s1 | 0.501µM* | -5.5% | ? | ? | ? | 11.2µM*
CN(C(=O)c1cc(-c2ccccc2O)on1)c1ccccc1 | . | . | . | ? | . | -5.2%
Cn1c(/C=C/c2ccc(Br)cc2)nc2ccccc2c1=O | ? | ? | 3.55µM* | ? | ? | .
COc1ccccc1C(CNC(=O)C1CC(=O)N(Cc2ccc(C)cc2)C1)N1CCCC1 (centres undefined) | 1.0% | 5.3% | -0.8% | -1.4% | -1.7% | .
O=C(O)c1cccc(NC(=O)c2cc3cc(Br)cc(Br)c3oc2=O)c1 | . | . | . | 12µM* | . | -4.2%
CC(=O)Nc1ccc(NC(=S)NC(=O)c2oc3ccccc3c2C)cc1 | 5.7% | 17.0% | 0.7% | 0.3% | 10.5% | -24.2%
Cc1ccc(C(=O)Nc2ccn(Cc3ccc(F)cc3)n2)o1 | ? | ? | ? | 15.1µM* | 18.5% | .
Cc1ccnc(NC(=O)CCCNC(=O)c2ccc(Cl)cc2)c1 | ? | 12.0% | ? | 16.9µM* | ? | .
O=C(O)[C@@H]1CCCN1S(=O)(=O)c1cccc2cccnc12 | -7.2% | 0.0% | -3.4% | 1.1% | 6.9% | .
COCCN1Cc2cccc(C(=O)Nc3ccc4c(c3)OCCO4)c2C1=O | 0.1% | ? | -0.2% | 21.3µM* | ? | -18.5%

High-throughput results deposited in PubChem by National Center for Advancing Translational Sciences (NCATS).
